In the library only some 3.8% were active in any assay of this set; here they are far more common.
HSP90 inh – HSP90 refolding inhibition in rabbit reticulocyte lysate. luciferase refolding luminescence, 3 h. inhibition, % at 5.6 µM. hit rate 0.91% among 290,000. AID 1789;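 active = inhibition above the screen-wide mean plus 3 SD, computed separately per campaign, cut at about 16% in these data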;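 also: 0% = DMSO wells and 100% = 60 µM geldanamycin wells; inhibitors lower the luminescence because luciferase stays unfolded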
NALP1 inh – NALP1 inhibition; hit rate 0.61% among 280,000; inhibition, % at 10 µM; S. cerevisiae NALP1/ASC/caspase-1 growth, X-gal OD620, 72 h; in the data active = inhibition mostly above about 24%, no sharp cut-off; inactive = mostly below about 32%
HSF1 inh – HSF1 inhibition; activity change, negative = inhibition, % at 7.5 µM (by protocol); hit rate 0.77% among 300,000; NIH3T3-HGL HSE-luciferase, MG132-induced, luminescence 8 h; hits give low values;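 active = more than half of replicate wells show activity change below -50%, luminescence cut by over half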;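 also: luciferase reports HSF-1 transcriptional activity via heat shock element; 0% = median of DMSO wells and -100% = zero luminescence signal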
HSF-1 act – increases HSF-1 driven luciferase reporter signal; NIH3T3-HGL HSF-1 luciferase reporter, MG132, 8 h; 100% = twice DMSO control signal; activation, % at 9 µM; hit rate 1.7% among 300,000; AID 504408;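 active = mean replicate activation of at least 50% with a set share of replicates each reaching 50%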;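 also: 0% = median of the neutral control wells and 100% = twice that signal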
p-CIP stab down – compounds decreasing mouse p/CIP protein stability; F442A p/CIP-EGFP cells, EGFP fluorescence, 16 h; decrease of EGFP signal, % at 10 µM; hit rate 0.01% among 290,000;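 active = EGFP signal decrease of at least 30% at 10 µM or well 3 SD below plate mean, unless failing retest; inactive = the rest, including hits failing retest or dose response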
Target sequence (Q05BA5 1-1403): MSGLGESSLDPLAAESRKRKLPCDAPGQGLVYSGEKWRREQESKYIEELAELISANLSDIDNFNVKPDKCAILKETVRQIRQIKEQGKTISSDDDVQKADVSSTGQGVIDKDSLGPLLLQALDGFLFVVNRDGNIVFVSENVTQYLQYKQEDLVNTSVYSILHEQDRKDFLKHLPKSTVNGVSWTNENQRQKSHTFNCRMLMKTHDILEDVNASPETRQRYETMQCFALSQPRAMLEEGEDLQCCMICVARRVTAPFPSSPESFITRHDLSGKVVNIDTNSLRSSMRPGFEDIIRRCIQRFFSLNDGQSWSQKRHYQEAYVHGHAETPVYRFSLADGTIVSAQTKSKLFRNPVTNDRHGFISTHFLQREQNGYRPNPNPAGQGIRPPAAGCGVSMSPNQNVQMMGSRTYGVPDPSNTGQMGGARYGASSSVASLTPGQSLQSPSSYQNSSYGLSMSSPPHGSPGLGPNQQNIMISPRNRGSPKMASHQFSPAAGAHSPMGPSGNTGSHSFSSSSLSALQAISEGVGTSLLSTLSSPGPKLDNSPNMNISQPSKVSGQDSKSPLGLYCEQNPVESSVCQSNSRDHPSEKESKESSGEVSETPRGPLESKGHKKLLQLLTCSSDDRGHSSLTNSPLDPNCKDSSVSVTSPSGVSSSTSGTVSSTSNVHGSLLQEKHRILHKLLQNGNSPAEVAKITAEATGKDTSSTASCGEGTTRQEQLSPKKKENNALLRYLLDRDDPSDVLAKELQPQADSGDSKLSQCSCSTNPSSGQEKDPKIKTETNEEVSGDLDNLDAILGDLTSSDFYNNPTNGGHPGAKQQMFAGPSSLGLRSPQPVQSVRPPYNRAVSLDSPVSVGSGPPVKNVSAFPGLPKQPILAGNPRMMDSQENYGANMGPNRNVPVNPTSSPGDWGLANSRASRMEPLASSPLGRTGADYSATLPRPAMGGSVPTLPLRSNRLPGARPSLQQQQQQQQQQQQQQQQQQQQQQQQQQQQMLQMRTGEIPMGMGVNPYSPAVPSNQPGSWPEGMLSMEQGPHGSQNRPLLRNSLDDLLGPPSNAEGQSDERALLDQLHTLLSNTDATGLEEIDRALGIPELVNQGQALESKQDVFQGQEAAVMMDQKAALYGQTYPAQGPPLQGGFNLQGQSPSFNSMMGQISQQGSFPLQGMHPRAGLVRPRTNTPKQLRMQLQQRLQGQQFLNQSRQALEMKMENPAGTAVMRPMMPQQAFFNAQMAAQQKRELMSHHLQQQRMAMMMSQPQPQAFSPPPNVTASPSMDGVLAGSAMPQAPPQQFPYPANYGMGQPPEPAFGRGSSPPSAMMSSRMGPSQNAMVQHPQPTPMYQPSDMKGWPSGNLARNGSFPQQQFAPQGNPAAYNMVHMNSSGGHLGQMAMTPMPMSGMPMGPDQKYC
Hsp70 act – transcriptional activators of Hsp70; HeLa Hsp70 promoter luciferase reporter, luminescence; scaled: vehicle 0, proteasome-inhibitor control 100%; activation, % at 10 µM; hit rate 0.04% among 200,000; AID 1203;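 active = activation above the mean across all tested compounds plus 3 SD, cutoff set per campaign, cut at about 5.5% in these data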;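 also: 100% = MG132 at 30 µM as the positive control and 0% = DMSO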
HSP90 inh confirm – confirmation of HSP90 inhibitors; AID 1846; inhibition, % at 5.9 µM; rabbit reticulocyte lysate, luciferase refolding luminescence, 3 h; hit rate 64% among 2,300; shares compounds with HSP90 inh; in the data active = inhibition above about 18%;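 also: 0% = vehicle wells and 100% = reference inhibitor wells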
luciferase ctr – firefly luciferase inhibition, HSP90 counter-screen; shares compounds with HSP90 inh; purified native firefly luciferase, luminescence; inhibition, % at 5.9 µM; hit rate 48% among 2,300;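 active = inhibition above the mean inhibition of all tested sample wells plus 3 SD, cut at about 10% in these data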;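 also: 0% = DMSO with luciferase and 100% = wells lacking luciferase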
* hit, by the source's call; u = inconclusive; x = no result shown.

SMILES	HSP90 inh	NALP1 inh	HSF1 inh	HSF-1 act	p-CIP stab down	Hsp70 act	HSP90 inh confirm	luciferase ctr
Cc1ccc(S(=O)(=O)c2c(C)cc(C)nc2N2CCOCC2)cc1	1	-16	-5	5	-7	0	x	x
CC1CCc2nc(NC(=O)c3ccco3)sc2C1 (configuration not stated)	54*	-4	-21	-27	1	0	82*	77*
COc1ccc2oc(C(=O)Nc3ccccn3)c(C)c2c1	25*	15	14	33	3	x	46*	34*
CCc1ccn2cc(-c3cc(-c4ccccc4)no3)nc2c1	82*	-3	-69*	-74	-6	x	86*	84*
CCN(CC)C(=O)Cn1cnc2sc(C(=O)NCCCN3CCOCC3)c(C)c2c1=O	1	-11	-1	-2	-24	x	x	x
O=C(NCCc1cccc(Cl)c1)c1ccc(OC2CCN(Cc3ccccn3)CC2)cc1	22*	0	1	4	20	x	19*	-6
Cc1c(C)c2ccc(OCC(=O)Nc3ccccn3)cc2oc1=O	25*	-2	6	-11	3	x	64*	28*
Nc1nnc(-c2ccccc2[N+](=O)[O-])o1	30*	-3	-14	-26	7	0	-2	-9
O=C(O)C1C2C=CC(C2)C1C(=O)Nc1cccc(C(=O)N2CCCCC2)c1 (configuration not stated)	30*	10	1	-2	-3	0	-7	-10
CCOc1ccc(C(=O)Nc2ccc3[nH]ncc3c2)cc1	18*	15	9	30	4	x	40*	11*
COc1ccc(C(=O)N2CCN(c3ccccc3)CC2)cc1S(=O)(=O)N1CCCC1	-2	17	1	4	-5	x	x	x
CC[C@H](C)/C=C(C)/C=C/C1=CC2=CC(=O)[C@]3(C)OC(=O)[C@@H](C(C)=O)[C@@H]3C2=CO1	1	-1	14	35	-21	0	x	x
Cc1ccc(NC(=S)c2nc3ccccc3s2)cc1	23*	8	-65*	-70	1	0	42*	26*
CC(=O)c1sc(NC(=O)C2COc3ccccc3O2)nc1C (configuration not stated)	43*	3	-1	-5	5	0	70*	66*
CC(=O)Nc1ccc(CCc2nc3ccccc3[nH]2)cc1	-1	7	4	14	-7	x	x	x
Cc1ccc(NCc2nc3ccccc3n2C)cc1C	1	17	26	u	5	x	x	x
Cc1cccc2sc(N(CCCN(C)C)C(=O)c3nc4ccccc4s3)nc12	4	26	-11	-22	5	0	x	x
CC1CCN(S(=O)(=O)c2ccc3c(c2)N(CC(=O)NCCN2C(C)CCCC2C)C(=O)CS3)CC1 (configuration not stated)	21*	26	1	9	5	x	-7	-12
CCOC(=O)CSc1nc2cc(C)ccc2cc1C#N	-1	1	16	49	-1	0	x	x
CN1CCN(S(=O)(=O)c2ccc(NC(=S)NC(=O)C3CCCCC3)cc2)CC1	0	4	-3	3	-7	0	x	x
COc1ccc2nc(/C=N/NC(=O)[C@@H]3CCCN3C(=O)OC(C)(C)C)ccc2c1	41*	x	-4	-13	6	x	26*	-1
COc1ccc(NC(=O)CN2C(=O)NC(C)(c3ccccc3)C2=O)c(OC)c1 (configuration not stated)	-1	-6	-5	-2	-2	x	x	x
COCCn1c(C)cc(C(=O)COC(=O)c2ccc[nH]c2=O)c1C	31*	29	-25	-26	-5	0	45*	54*
Cc1ccc2oc(=O)c(/C=C(\O)c3ccco3)nc2c1	37*	8	4	-2	-7	x	37*	-23
O=C(NCCC(=O)N1CCCC1)c1ccccc1Cl	-3	-1	-3	0	-25	x	x	x
SMILES	HSP90 inh	NALP1 inh	HSF1 inh	HSF-1 act	p-CIP stab down	Hsp70 act	HSP90 inh confirm	luciferase ctr
Cc1ccc(OCc2nnnn2-c2ccccc2)cc1	75*	-15	6	-2	-2	0	1	-2
O=C(Nc1nccs1)c1cc2c(s1)CCCCC2	59*	10	-42	-46	-6	-1	86*	81*
CCOP(=O)(c1ccccc1)C(O)c1ccccc1 (configuration not stated)	0	35	-3	-9	-6	0	x	x
Cn1c(SCc2ccc(Cl)cc2)nnc1-c1ccc2nonc2c1	-2	-3	3	17	3	x	x	x
N=c1c2c(ncn1Cc1ccco1)Oc1cc(O)ccc1C2c1ccccc1 (configuration not stated)	8	9	3	-6	-7	x	x	x
Cc1nc2c(-c3ccccc3)c(C)nn2c(C)c1CCC(=O)O	2	15	-7	-4	-12	0	x	x
Brc1ccccc1OCCN1CCOCC1	-5	9	3	-18	-4	x	x	x
O=C1S/C(=C\c2ccc(O)c([N+](=O)[O-])c2)C(=O)N1Cc1cccc([N+](=O)[O-])c1	1	-8	-1	1	7	0	x	x
CN(C)c1ccc(N=Nc2cccc(F)c2)cc1	39*	11	6	-2	-8	x	47*	41*
CC(c1ccccn1)N(Cc1ccco1)C(=S)Nc1cccc(F)c1 (configuration not stated)	-2	-3	0	-12	-4	0	x	x
CC(C)CCN1CCN(Cc2cccc(-n3cccn3)c2)CC1CCO (configuration not stated)	4	-2	-9	4	-3	0	x	x
COCCn1c(C)cc(C2=NNC(=Nc3ccccc3)SC2)c1C	51*	2	-40	-39	1	0	39*	33*
Cc1ccccc1-c1nc(-c2cccnc2)no1	5	-2	27	43	10	0	x	x
Cc1cc(C2=NNC(=NC3CC3)SC2)c(C)n1-c1ccccc1F	36*	14	-68*	-68	-19	-1	85*	76*
CCc1noc(C)c1C(=O)N1CCN(S(=O)(=O)c2ccc(Br)cc2)CC1	x	x	7	-8	x	x	x	x
CCNC(=S)NNC(=O)CCn1cc(C)cn1	2	6	0	32	-11	0	x	x
COc1ccc(C(O)(CCN2CCCCC2)C2CCCCC2)cc1 (configuration not stated)	-2	13	-9	-3	-4	x	x	x
COC(=O)c1ccc2nc(-c3cccc(N)c3)cn2c1	36*	-17	-3	0	11	0	71*	54*
O=C(NNS(=O)(=O)c1ccccc1)c1cccc(F)c1	0	14	-5	-15	-6	x	x	x
Cc1noc(C(=O)Nc2ccc(Cl)cc2)c1Cl	25*	4	1	-17	-16	x	2	-3
CC1(C)CC(=O)C/C(=N/Nc2nc3ccccc3s2)C1	22*	-20	-37	-47	2	0	5	-6

Screening data as filed in PubChem BioAssay.
